Results filed as inconclusive are left out. The source made the active and inactive calls. Calls come from the whole dose curve; as a rule, active = well fitted curve in the direction sought with a large enough effect; inconclusive = small, poorly fitted or top-dose-only effect, or another doubt; inactive = no such curve, though single readings can be large; an effect the other way counts as inactive or inconclusive. Where a SMILES comes first, the peptide text is derived from it. The star is where a group is joined. βNA = c1ccc2cc(N*)ccc2c1; Cbz = O=C(OCc1ccccc1)*
Key:
[1] = molecular target: Calcium and integrin-binding protein 1 (Homo sapiens) (UniProt Q99828); assay: Primary qHTS for Identification of Calcium Integrin Binding Protein 1 (CIB1) Competitor (AID 1508620);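 note: GST tagged CIB1 binding a fluorescein labelled alphaIIb integrin peptide tracer; top concentration of the series differs between compounds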
Chain of Calcium and integrin-binding protein 1 (Homo sapiens) (Q99828 whole entry, looked up): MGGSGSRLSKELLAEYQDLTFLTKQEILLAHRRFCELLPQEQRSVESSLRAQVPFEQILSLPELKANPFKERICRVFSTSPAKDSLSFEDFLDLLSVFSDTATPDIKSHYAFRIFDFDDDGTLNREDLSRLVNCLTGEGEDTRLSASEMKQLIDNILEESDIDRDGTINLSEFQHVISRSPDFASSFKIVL
How it was run: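 Fluorescence polarization competition: GST-tagged CIB1 (1 uM final) preincubated with compound 15 min at room temperature, then FITC-labelled alphaIIb peptide (100 nM final) added. After 15 min at room temperature, polarization read at Ex 480/Em 540.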

[2] = Primary qHTS for inhibitors of nuclear receptor binding SET domain protein 2 (NSD2) in an isogenic RCH-ACV NSD2 p.E1099K mutant (9B) (AID 1645876); note: nearly all actives have a fitted effect of over 70% in size
[3] = Primary qHTS for inhibitors of nuclear receptor binding SET domain protein 2 (NSD2) in an RCH-ACV wild type WT cells (2C) (AID 1645877); note: nearly all actives have a fitted effect of over 70% in size
% is set by controls: 0 for no effect and ±100 for the full control effect.

C=C[C@H]1[C@H](O[C@@H]2O[C@H](CO)[C@@H](O)[C@H](OC(=O)/C=C/c3ccc(O)c(OC)c3)[C@H]2O)OC=C2C(=O)OCC[C@]21O
inactive: Potency [1] | Potency [2] | Potency [3]

CC1OC(OC2C(OC3C(O[C@H]4CC[C@@]5(C)C(CC[C@]6(C)C5C(=O)CC5=C7CC(C)(C)CC(O)[C@]7(C)CC[C@]56C)C4(C)C)OC(C(=O)O)C(O)C3O)OCC(O)C2O)C(O)C(O)C1O (stereo partly drawn)
inactive: Potency [1] | outcome [2] inactive [at 9.23 µM] | outcome [3] inactive [at 9.23 µM]

CC1CC(=O)C2=C(O1)OC1(C)CCC3C(C)(C)C4OC4C(=O)C3(C)C1C2 (stereo not drawn)
inactive: Potency [1] | Potency [2] | Potency [3]

CC(C)CC(NC(=O)OCc1ccccc1)C(=O)NC(CC(C)C)C(=O)NC(CCC(=O)O)C(=O)Nc1ccc2ccccc2c1 (stereo not drawn) (Cbz-Leu-Leu-Glu-βNA; configuration not given here)
inactive: Potency [1] | Potency [2] | Potency [3]

CC1=CC(=O)CC(C)(C)[C@@]1(O)/C=C/C(C)O[C@@H]1O[C@H](CO)[C@@H](O)[C@H](O)[C@H]1O (stereo partly drawn)
inactive: Potency [1] | Potency [2] | Potency [3]

CCC/C=C/C=C/C1CC(O)C(O)C(=O)C1CO (stereo not drawn)
inactive: Potency [1] | Potency [2] | Potency [3]

CCC(C)C(C(=O)O)N1Cc2c(OCC=C(C)C)c(C)c(OC)c(C(=O)O)c2C1=O (stereo not drawn)
inactive: Potency [1] | Potency [2] | Potency [3]

C[C@@H]1O[C@@H](O[C@H]2[C@H](OC(=O)[C@]34CCC(C)(C)C[C@H]3C3=CCC5[C@@]6(C)C[C@@H](O)[C@@H](O)[C@@](C)(CO)C6[C@H](O)C[C@@]5(C)[C@]3(C)CC4)OC[C@H](O)[C@@H]2O)[C@H](O)[C@H](O)[C@H]1O[C@@H]1OC[C@@H](O)[C@H](O[C@H]2O[C@H](C)[C@@H](O)[C@H](O)[C@@H]2O)[C@H]1O (stereo partly drawn)
inactive: Potency [1] | activity change, negative = viability loss [2] -2.76% [at 9.23 µM] | activity change, negative = cell killing [3] -1.27% [at 9.23 µM]

CC1(C)CC[C@]2(C(=O)O[C@@H]3O[C@H](CO)[C@@H](O)[C@H](O)[C@H]3O)CC[C@]3(C)C(=CCC4[C@@]5(C)C[C@@H](O)[C@H](O)[C@@](C)(CO)C5[C@H](O)C[C@]43C)C2C1 (stereo partly drawn)
inactive: Potency [1] | Potency [2] | Potency [3]

C=Cc1ccc(O[C@@H]2O[C@H](CO[C@@H]3O[C@@H](C)[C@H](O)[C@@H](O)[C@H]3O)[C@@H](O)[C@H](O)[C@H]2O)cc1
inactive: Potency [1] | Potency [2] | Potency [3]

C/C(=C\CCC(C)CCO)C(=O)OC[C@H]1O[C@@H](O[C@@H]2OC=C(C(=O)O)[C@H]3CC[C@](C)(O)[C@@H]23)C(O)[C@@H](O)C1O (stereo partly drawn)
inactive: Potency [1] | Potency [2] | Potency [3]

CC(=O)NC(Cc1ccccc1)C(=O)NC(C(=O)O)C(C)C (stereo not drawn) (Ac-Phe-Val-OH; configuration not given here)
inactive: Potency [1] | Potency [2] | Potency [3]

C/C(=C\C(=O)C[C@@]12C(=O)O[C@]3(C)CC[C@H]1C[C@H]23)C(N)=O
inactive: Potency [1] | Potency [2] | Potency [3]

CC1=C2C(=O)C=C(CO[C@@H]3O[C@H](CO)[C@@H](O)[C@H](O)[C@H]3O)[C@@H]2[C@H]2OC(=O)[C@H](C)[C@@H]2[C@@H](O)C1
inactive: Potency [1] | Potency [2] | Potency [3]

C[C@@]1(C(=O)O)CCC[C@@]2(C)C3=CC[C@H]4C[C@@]3(CC[C@H]12)CC4(O)CO (stereo partly drawn)
inactive: Potency [1] | Potency [2] | Potency [3]

COc1ccc(CCC(=O)O)c(O[C@@H]2O[C@H](CO)[C@@H](O)[C@H](O)[C@H]2O)c1
inactive: Potency [1] | Potency [2] | Potency [3]

C[C@H](O)C(O)(C(=O)OCc1ccccc1NC(=O)CCC(N)C(=O)O)[C@H](C)O (stereo partly drawn)
inactive: Potency [1] | Potency [2] | Potency [3]

C=C[C@@](C)(CCC=C(C)C)O[C@@H]1O[C@H](CO[C@@H]2OC[C@H](O)[C@H](O)[C@H]2O)[C@@H](O)[C@H](O)[C@H]1O
inactive: Potency [1] | Potency [2] | Potency [3]

CC1CC(=O)[C@]2(O)C(C(=O)OCCc3ccc(O)c(O)c3)=CO[C@@H](O[C@@H]3O[C@H](CO)[C@@H](O)[C@H](O)[C@H]3O)[C@H]12 (stereo partly drawn)
inactive: Potency [1] | Potency [2] | Potency [3]

O=C(O)c1ccc(NC(=O)[C@H](CC2CCCC2)n2cnc(C(F)(F)F)c2)nc1
inactive: Potency [1] | Potency [2] | Potency [3]

COc1ccc(/C=C/C(=O)O[C@@H]2[C@@H](O)[C@@H](O)[C@H](O[C@H]3[C@@H]4C=CO[C@@H](O[C@@H]5O[C@H](CO)[C@@H](O)[C@H](O)[C@H]5O)[C@@H]4[C@@]4(CO)O[C@@H]34)O[C@H]2C)cc1
inactive: Potency [1] | Potency [2] | Potency [3]
